Experiment [1] is described as follows: qHTS assay to identify small molecule agonists of H2AX (AID 1224845; active means well fitted activation curve with a large enough effect in the signal ratio in the repeat runs, not every such curve was filed as active; the % refers to the signal ratio). The method in brief:
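Wild-type CHO-K1 cells plated overnight, then exposed 3 hr at 37C to compounds at 15 concentrations (0.76% DMSO). Lysed, then HTRF anti-pH2AX(S139)-cryptate/anti-H2AX-d2 detection after 24 hr at room temperature; emissions 665 and 620 nm.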
On the technique in general: In qHTS, concentration-response curves come from the screen itself.

Experiment [2] in a line: qHTS assay to identify small molecule agonists of the hypoxia (HIF-1) signaling pathway (AID 1224846; active means well fitted activation curve with a large enough effect in the signal ratio in the repeat runs, not every such curve was filed as active; the % refers to the signal ratio). The method in brief: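 In ME-180 cells bearing an HRE-bla construct, 17 h treatment with DMSO-dissolved compounds at 37C was followed by CCF4-AM loading to quantify reporter induction.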
Experiment [3] is described as follows: qHTS assay to identify small molecule antagonists of the estrogen related receptor (ERR) signaling pathway from Tox21 library (AID 1224848). Further: nearly all actives have a fitted effect of over 50% in size. The method in brief:
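First, 2,000 ERR cells per well were plated and held 6 h at 37 C/5% CO2. Next, compounds in DMSO were pinned in and left 18 h at 37 C. Finally, ONE-Glo was added and luminescence read after 30 min at room temperature.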

A short description of experiment [4]: qHTS assay to identify small molecule agonists of the estrogen related receptor (ERR) signaling pathway from Tox21 library (AID 1224849; calls by dose curve; further: nearly all actives have a fitted effect of over 15% in size). The settings on record: ERR reporter cell line, ONE-Glo luciferase, 18 h; at 92.4 µM (top of the series) unless noted. The method in brief: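 Reporter cells (ERR, NTP source) treated with Tox21 10K compounds 18 h, 37 C. Readout: ONE-Glo luminescence, 30 min RT.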

Experiment [5] is described as follows: qHTS RealTime-Glo MT Cell Viability Assay in HEK293 cells - 32 hour (AID 1224868). Further: top concentration of the series differs between compounds; nearly all actives have a fitted effect of over 50% in size. In outline: (§1)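 Reads taken at 0, 8, 16, 24, 32 and 40 h from the same wells. HEK293 cells (600/well) carried RealTime-Glo reagents from seeding, with compound added after a 5 h settle at 37 C.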
A short description of experiment [6]: A CellTox Green Cytotoxicity Assay to monitor cytotoxicity in HEK293 cells - 0 hour (AID 1224869). Further: nearly all actives have a fitted effect of over 50% in size. The method in brief: (§2)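 Homogeneous no-lysis format: HEK293 cell suspension mixed with CellTox Green reagent, seeded, incubated 5 h at 37 C/5% CO2, then dosed by pintool with compound in DMSO.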
Experiment [7] is described as follows: qHTS RealTime-Glo MT Cell Viability Assay in HepG2 cells - 40 hour (AID 1224870). Further: nearly all actives have a fitted effect of over 50% in size. Further: potency means the concentration at half of the fitted maximal effect. In outline: (§3)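 HepG2 cells mixed with RealTime-Glo MT reagents (NanoLuc plus cell-permeant prosubstrate) were seeded at 600 cells/well, incubated 5 h at 37 C/5% CO2, then pinned with compounds in DMSO; nonlytic luminescence tracked viability during 40 h treatment.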
Experiment [8] is described as follows: A CellTox Green Cytotoxicity Assay to monitor cytotoxicity in HEK293 cells - 40 hour (AID 1224871). Further: nearly all actives have a fitted effect of over 45% in size. In outline:
as §2

Experiment [9] is described as follows: qHTS RealTime-Glo MT Cell Viability Assay in HEK293 cells - 16 hour (AID 1224872). In outline:
as §1

A short description of experiment [10]: qHTS RealTime-Glo MT Cell Viability Assay in HEK293 cells - 40 hour (AID 1224874). Further: nearly all actives have a fitted effect of over 50% in size. Conditions: RealTime-Glo luminescence; max response: stronger effect = lower value. The method in brief: (§4)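 Measured as luminescence from the same continuously cultured HEK293 wells at successive time points (0, 8, 16, 24, 32, 40 h) after compound addition. Reagent present from seeding; dosing at 5 h; incubation 37 C.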

Experiment [11] in a line: A CellTox Green Cytotoxicity Assay to monitor cytotoxicity in HEK293 cells - 24 hour (AID 1224875). Further: nearly all actives have a fitted effect of over 45% in size. The method in brief:
as §2

A short description of experiment [12]: A CellTox Green Cytotoxicity Assay to monitor cytotoxicity in HepG2 cells - 16 hour (AID 1224876). Further: nearly all actives have a fitted effect of over 45% in size. The method in brief:
(§5)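 Fluorescent DNA-binding dye, 600 HepG2 cells/well, 5 h preincubation then compound in DMSO; same plates read at 0–40 h, 37 C.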

Experiment [13] is described as follows: qHTS RealTime-Glo MT Cell Viability Assay in HepG2 cells - 32 hour (AID 1224877). Further: nearly all actives have a fitted effect of over 55% in size. Further: potency means the concentration at half of the fitted maximal effect. The method in brief: (§6)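 HepG2 suspension premixed with RealTime-Glo reagents is plated at 600 cells per well and left 5 h at 37 C/5% CO2. Compounds in DMSO then go in, and bioluminescence reflecting viable cell number is recorded over 40 h.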
Experiment [14] can be described thus: A CellTox Green Cytotoxicity Assay to monitor cytotoxicity in HepG2 cells - 24 hour (AID 1224878). Further: nearly all actives have a fitted effect of over 45% in size. Further: potency means the concentration at half of the fitted maximal effect. In outline:
as §5

Experiment [15] in a line: qHTS RealTime-Glo MT Cell Viability Assay in HEK293 cells - 0 hour (AID 1224880). In outline: as §4
Experiment [16] is described as follows: A CellTox Green Cytotoxicity Assay to monitor cytotoxicity in HEK293 cells - 32 hour (AID 1224881). Further: nearly all actives have a fitted effect of over 40% in size. The method in brief: as §2
Experiment [17] is described as follows: qHTS assay to identify small molecule agonists of H2AX - cell viability counter screen (AID 1224847; calls by dose curve; further: top concentration of the series differs between compounds; nearly all actives have a fitted effect of over 30% in size). The method in brief: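 Counter-screen for viability: CellTiter-Glo ATP luminescence read after 3 h compound treatment (15-point titration, 0.76% DMSO final) of CHO-K1 cells at 37C, with 30 min room-temperature reagent incubation.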
A short description of experiment [18]: qHTS RealTime-Glo MT Cell Viability Assay in HepG2 cells - 24 hour (AID 1224867). Further: nearly all actives have a fitted effect of over 50% in size. In outline:
as §6

Experiment [19] in a line: qHTS RealTime-Glo MT Cell Viability Assay in HepG2 cells - 8 hour (AID 1224873). Further: nearly all actives have a fitted effect of over 55% in size. In outline:
as §3

Experiment [20] is described as follows: A CellTox Green Cytotoxicity Assay to monitor cytotoxicity in HepG2 cells - 40 hour (AID 1224879). Further: nearly all actives have a fitted effect of over 40% in size. Further: potency means the concentration at half of the fitted maximal effect. In outline: as §5

Values without a mark were called inactive. Results filed as inconclusive are left out. Activity calls are given as the source filed them. Unless noted, the call rests on the fitted dose curve; in most records, active means well fitted curve in the direction sought with a large enough effect in the repeat runs; inconclusive means weak or mixed curves; inactive means no such curve, though single readings can be large; an effect the other way counts as inactive or inconclusive.
On the % scale 0 is the no-effect control and ±100 the full control effect.

As to `N[C@H]1C(O)O[C@H](CO)[C@H](O)[C@@H]1O` (stereo not given in full), the Potency result in experiment [1], in [3], in experiment [5], in experiment [6], in [7] and in experiment [8] was “inactive” throughout. Further, the Potency result in [9], in experiment [11], in [12], in experiment [13], in experiment [14] and in experiment [15] was “inactive” each time. Also, the Potency result in experiment [16] was “inactive”. The compound was classed as inactive in [2]. The activity change, positive = activation in experiment [4] was 1.03%. The max response in [10] was 9.12%.

With `CN(C)CCCNCCCN`, the Potency entry in experiment [1], in experiment [17], in experiment [18], in experiment [6], in [7] and in [8] was “inactive” throughout. The Potency result in experiment [9], in experiment [19], in experiment [11], in [13], in experiment [15] and in experiment [16] was “inactive” in each case. Also, the call in [2] was inactive. For the same compound, the max response in [10] was 24.4%.

Regarding `N#Cc1c(F)cccc1F`, the Potency entry in [1], in experiment [17], in experiment [18], in experiment [5], in experiment [6] and in experiment [7] was “inactive” each time. Besides, the Potency result in experiment [8], in [9], in experiment [11], in experiment [12], in [13] and in experiment [14] was “inactive” throughout. The Potency entry in experiment [20] and in experiment [16] was “inactive” throughout. Besides, the compound was called inactive in experiment [2]. Further, in experiment [10], the max response is -15.1%.

Regarding `CC(=O)O[C@H]1C[C@@H]2CC[C@@H]3[C@H](CC[C@@]4(C)[C@H]3C[C@H]([N+]3(C)CCCCC3)[C@@H]4OC(C)=O)[C@@]2(C)C[C@@H]1N1CCCCC1`, the Potency entry in [1], in experiment [17], in experiment [18], in [5], in experiment [6] and in [7] was “inactive” in each case. The Potency entry in experiment [9], in experiment [19], in [11], in experiment [12], in experiment [13] and in [14] was “inactive” in each case. The Potency entry in [20], in [15] and in [16] was “inactive” in each case. Also, the compound was called inactive in experiment [2]. The max response in [10] was 3.64%.

As for `Cc1ccc(O)c([C@H](CCN(C(C)C)C(C)C)c2ccccc2)c1`, the Potency entry in [1], in experiment [17], in experiment [18], in experiment [5], in experiment [6] and in [7] was “inactive” throughout. Also, the Potency result in [8], in experiment [9], in experiment [19], in experiment [11], in [12] and in experiment [13] was “inactive” in each case. Moreover, the Potency result in experiment [16] was “inactive”. Besides, the compound was called inactive in [2]. Besides, the Potency was 21.3 µM (active) in [14] and 23.9 µM (active) in experiment [20].

Turning to `CC[C@H](C)[C@@H](C(=O)O)n1sc2ccccc2c1=O`, the Potency result in experiment [1], in experiment [17], in [5], in [6], in experiment [9] and in experiment [11] was “inactive” in each case. The Potency result in experiment [12], in experiment [14], in experiment [20], in [15] and in experiment [16] was “inactive” throughout. In experiment [2], the call was inactive. The Potency is 30.9 µM (active) in [7] and 49 µM (active) in experiment [13]. Further, the max response in experiment [10] is -0.529%.

Regarding `CC1=CCC(C(C)C)C=C1` (stereo not given), the Potency entry in [1], in experiment [17], in [18], in [5], in [6] and in [7] was “inactive” throughout. Moreover, the Potency result in [8], in experiment [9], in [19], in [11], in experiment [13] and in experiment [14] was “inactive” throughout. The Potency entry in [20], in experiment [15] and in experiment [16] was “inactive” each time. The outcome in [2] was inactive.

Turning to `CCCCCCCCCCCCC(=O)O`, the Potency result in experiment [1], in experiment [17], in [18], in experiment [5], in experiment [6] and in [7] was “inactive” in each case. In addition, the Potency result in [8], in experiment [9], in [11], in experiment [12], in [13] and in experiment [14] was “inactive” throughout. The Potency result in [20], in experiment [15] and in [16] was “inactive” in each case. Also, the compound was classed as inactive in experiment [2]. Moreover, the max response in experiment [10] was 0.0822%.

Consider `CN(C(=O)CCCOc1ccc2[nH]c(=O)ccc2c1)C1CCCCC1`, for which the Potency entry in experiment [1], in experiment [17], in experiment [6], in experiment [7], in [8] and in experiment [19] was “inactive” in each case. The Potency entry in experiment [11], in experiment [12], in [13], in [14], in experiment [20] and in experiment [15] was “inactive” each time. Moreover, the Potency entry in [16] is “inactive”. The activity change, positive = activation in experiment [4] was -12.9% [at 42.5 µM].

As for `Oc1ccc(C(O)CNCCCCCCNCC(O)c2ccc(O)c(O)c2)cc1O` (stereo not given), the call in experiment [2] was inactive. In addition, the Potency entry in experiment [17], in experiment [3], in experiment [18], in experiment [5], in [6] and in experiment [7] was “inactive” in each case. Moreover, the Potency entry in experiment [8], in experiment [9], in [19], in [11], in experiment [12] and in experiment [13] was “inactive” throughout. The Potency result in experiment [14], in experiment [20], in experiment [15] and in experiment [16] was “inactive” each time. Further, the activity change, positive = activation in experiment [4] was 1.29% [at 42.5 µM]. Further, in [10], the max response is 1.45%.

`NC(N)=N/N=C/c1c(Cl)cccc1Cl`: the Potency result in experiment [1], in [17], in experiment [18], in [5], in experiment [6] and in experiment [7] was “inactive” throughout. Further, the Potency entry in [8], in experiment [9], in experiment [19], in [11], in experiment [12] and in [13] was “inactive” throughout. The Potency entry in experiment [16] was “inactive”. Also, the activity change, positive = activation in experiment [4] is -17.6% [at 42.5 µM]. Besides, the max response in experiment [10] is -22.8%.
